{"source": "PubChem BioAssay AID743314", "about": "(Broad Institute, 2014)", "molecular_target": "Endoplasmic reticulum aminopeptidase 1 (Homo sapiens) (UniProt Q9NZ08)", "sequence (Q9NZ08 whole entry, looked up)": "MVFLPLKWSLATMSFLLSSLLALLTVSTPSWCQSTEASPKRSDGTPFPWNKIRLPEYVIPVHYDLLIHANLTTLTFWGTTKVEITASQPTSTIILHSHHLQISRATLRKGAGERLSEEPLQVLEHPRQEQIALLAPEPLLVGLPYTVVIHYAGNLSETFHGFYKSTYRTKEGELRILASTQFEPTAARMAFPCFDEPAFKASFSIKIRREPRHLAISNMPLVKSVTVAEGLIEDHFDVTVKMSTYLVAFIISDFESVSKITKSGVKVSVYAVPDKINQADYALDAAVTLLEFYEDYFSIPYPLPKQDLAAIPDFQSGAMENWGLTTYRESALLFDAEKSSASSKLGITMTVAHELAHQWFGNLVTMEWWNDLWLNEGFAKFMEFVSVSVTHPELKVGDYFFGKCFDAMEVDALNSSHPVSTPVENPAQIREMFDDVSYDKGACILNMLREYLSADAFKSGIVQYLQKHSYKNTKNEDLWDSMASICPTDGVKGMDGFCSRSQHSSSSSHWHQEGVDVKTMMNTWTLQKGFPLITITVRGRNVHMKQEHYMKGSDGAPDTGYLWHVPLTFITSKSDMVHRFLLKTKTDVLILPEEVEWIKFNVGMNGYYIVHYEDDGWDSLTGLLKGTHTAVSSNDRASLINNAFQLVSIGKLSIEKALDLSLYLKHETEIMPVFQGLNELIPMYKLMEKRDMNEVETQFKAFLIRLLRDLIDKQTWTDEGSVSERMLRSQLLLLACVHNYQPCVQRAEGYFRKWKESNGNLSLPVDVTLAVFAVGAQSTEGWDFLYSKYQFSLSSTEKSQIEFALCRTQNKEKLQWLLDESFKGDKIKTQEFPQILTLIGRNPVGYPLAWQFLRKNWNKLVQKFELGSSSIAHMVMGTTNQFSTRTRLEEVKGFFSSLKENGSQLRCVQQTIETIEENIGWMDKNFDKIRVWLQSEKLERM", "experiment": "ERAP1 aminopeptidase inhibitors, dose response, biochemical, cherry-pick, set 2, plate reader (AID 743314)", "note": "Entries with a potency or affinity are not part of this list. Inconclusive results are not listed. Activity calls are given as the source filed them.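 How the source made its calls: active means fitted half-maximal concentration no higher than twice the top tested dose, in every repeat run; inconclusive means repeat runs disagree, poor fit, or flat partial inhibition; inactive means the rest.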"}
{"smiles": "Cc1cc(OCC(=O)NC(Cc2ccc(Cl)cc2)C(=O)O)c2c3c(c(=O)oc2c1)CCCC3", "note": "(configuration not stated)", "values": [{"measurement": "outcome", "result": "inactive"}]}
{"smiles": "Cc1cc(=O)oc2cc(OCC(=O)N3CCN(C(C)c4ccccc4)CC3)c(Cl)cc12", "note": "(configuration not stated)", "values": [{"measurement": "outcome", "result": "inactive"}]}
